Test results reported in ChEMBL document CHEMBL3433997, “St. Jude Leishmania screening dataset” (2016).

molecular target: Glucose transporter (Leishmania mexicana) (UniProt O61059); assay: ST_JUDE_LEISH: Cytotoxicity at 2uM final concentration against transgenic Leishmania Mexicana promastigotes LmGT2 that are glucose transport deficient and complemented with the L. Mexicana glucose transporter 2. Activity is measured by DNA content using SYBR green in vitro; assay type: functional

SMILES	inhibition
CCN(CC)CCN(CCN(CC)CC)c1ccc(-c2nc3cc(Cl)c(Cl)cc3[nH]2)cc1	7.03%
CC(C)(C)c1ccc(CN2CCCCC(NC(=O)c3cc(-c4cccc(Cl)c4)cs3)C2)cc1 (stereo not given)	-6.21%
CCc1n[nH]c(C(=O)NC2CCN(CC3(c4ccc(OC)cc4)CCCCC3)CC2)c1C	1.81%
COc1ccccc1-c1ccc2nnc(SCC(=O)Nc3ccc4c(c3)OCCO4)n2n1	3.67%
CC(=O)Nc1ccc(S(=O)(=O)Nc2c(C)cc(Cc3cnc(N)nc3N)cc2C)cc1	-0.69%
CNCCCNc1ccnc2cc(Cl)ccc12	5.03%
O=C(Nc1cccc(-c2cccc(-c3nc4cc(C(F)(F)F)ccc4[nH]3)c2)c1)c1cccnc1	-1.51%
C=CCOC(=O)N1CCC(CNCc2ccc(-c3ccc(-c4nc5cc(C(F)(F)F)ccc5[nH]4)cc3)cc2)C1 (stereo not given)	1.41%
COc1ccc2nccc(N3C[C@H]4C[C@@H]3CN4CCNCc3ccc4c(n3)NC(=O)CS4)c2n1	-1.32%
c1cc(CNCCc2ccncc2)cc(-c2csc(-c3nc4ccccc4[nH]3)c2)c1	1.05%
O=C(NC1CCCCC1)N(Cc1ccc(-c2cccc(CNC3CCCC3)c2)cc1)C1CCN(Cc2ccccc2)CC1	5.72%
O=C(C=Cc1cccs1)Nc1ccc(-c2nc3ccccc3[nH]2)cc1	3.04%
O=S(=O)(Nc1cccc(CCN2CCC(N3CCCCC3)CC2)c1)c1ccc2c(c1)OCCO2	8.66%
COc1cc(C(=O)N2CCOC(CCN3CCC(c4ccc(Cl)cc4)CC3)(c3ccc(Cl)c(Cl)c3)C2)cc(OC)c1OC (stereo not given)	13.7%
CC[C@@]1(O)C(=O)OCc2c1cc1n(c2=O)Cc2c-1nc1cc3c(cc1c2CN1CCN(C)CC1)OCCO3	3.83%
Cc1cc(I)ccc1Nc1nc2nonc2nc1Nc1ccc(I)cc1C	9.11%
CNC(=O)c1cc(NCCCNCc2ccc(Cl)c(C(F)(F)F)c2)nc2ccccc12	-2.48%
CN1CCN(CCCNCc2cccc(Nc3nccc(Nc4ccc(Oc5ccccc5)cc4)n3)c2)CC1	0.79%
O=c1cc(NCCCNCc2ccccc2-c2ccccc2)[nH]c2ccccc12	1.59%
COc1ccc2nccc([C@@H](O)CN3CCC(NC(=O)c4ccc(Cl)c(Cl)c4)CC3)c2c1	18.8%

SMILES	inhibition
Cc1cc(NC(=O)Nc2ccc(C#N)cc2)c2ccccc2n1	0.95%
Cc1ccc(S(=O)(=O)Nc2ccc(Nc3nccc(Nc4cccc5[nH]ncc45)n3)cc2)cc1	0.3%
Cc1c(Cl)cccc1S(=O)(=O)Nc1ccc(CCN2CCC(N)CC2)cc1	-2.13%
CN(C)c1ccc(CN2CCCCC(NC(=O)c3cc(-c4ccccc4Cl)cs3)C2)cc1 (stereo not given)	4.6%
COc1ccc(-c2ccc(NC(=O)c3cccc(Cl)c3)cc2)cc1CN(C)CCN(C)C	4.62%
O=C(NCc1cccc(C(F)(F)F)c1)c1ccc(-c2nc3cc(F)c(F)cc3[nH]2)cc1	4.61%
COc1nc(-n2ccc(=N)cc2)nc2ccccc12	2.63%
NC(=O)c1ccccc1OCC(=O)Nc1cccc(-c2ccc(-c3nc4cc(C(F)(F)F)ccc4[nH]3)cc2)c1	2.79%
O=C(NCCCCN1CCC(c2ccc(OC(F)(F)F)cc2)CC1)c1ccc(NC(=O)c2ccc(Cl)cc2)cc1	-1.72%
COc1ccc2nccc(N3CCC(NCCNCc4ccc5c(n4)NC(=O)CO5)C3)c2n1 (stereo not given)	1.15%
CC1CC1C(=O)NC1CCN(CC2(c3ccccc3)CCCCC2)CC1 (stereo not given)	-0.67%
COc1cccc(CN(C(=O)Nc2ccccc2F)[C@H]2C[C@H]3C(=O)Nc4cc(F)ccc4C(=O)N3C2)c1	5.37%
COc1ccc2nccc(C(=O)NC3CCC(CCN4CCc5cc(C#N)ccc5C4)CC3)c2c1 (stereo not given)	6.71%
Cc1ccc(NC(=O)c2c(C)noc2-c2snnc2C)cc1	3.02%
Cc1[nH]n(-c2cccc(C(F)(F)F)c2)c(=O)c1-c1ccc(Cl)cc1	5.69%
COc1cc(C)nc2ccc(NC(=O)c3cc(C(F)(F)F)cc(C(F)(F)F)c3)cc12	10.1%
CCCCNC[C@@H](O)[C@H](Cc1ccccc1)NC(=O)c1cc2c3c(c1)c(CC)cn3CCS(=O)(=O)N2C	2.04%
O=C(/C=C/c1ccc(Cl)c(Cl)c1)NCCCCCN1CCC(NC(=O)c2ccc3ccccc3c2)CC1	1.46%
COc1cc(NC(=O)Nc2cccc3ccccc23)c(OC)cc1Cl	3.81%
CC(C)(C)n1nnnc1C(c1cccnc1)N(Cc1ccccc1)Cc1ccc(Cl)cc1 (stereo not given)	2.8%
